# According to PubChem BioAssay AID651692 (Broad Institute, 2012):
# Results with a measured potency or affinity are listed apart. Calls of active or inactive are those of the source.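 How the source made its calls: active means fitted half-maximal concentration for loss of cell signal no higher than twice the top valid tested concentration; inconclusive means flat curve at 30 to 70% inhibition, or poor fit; inactive means flat within 30%, signal rise, or potency above limit.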
# Assay: MDA-MB-231 cell growth inhibition, dose response, cytotoxicity control for RAD54 inhibitor project, CellTiter-Glo luminescence, cherry-pick (AID 651692);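 further: more negative values mean stronger loss of viable cell signal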
# Details: MDA-MB-231 viability, 24 h; series mostly up to 26 µM
row,SMILES,outcome
1,c1c[nH]c(CN2CCN(Cc3ncc[nH]3)CC2)n1,inactive
2,CCN1CCN(c2nn3c(=O)c4ccccc4nc3c3ccccc23)CC1,inactive
3,CC(=O)Nc1cc(-c2cccc(C(=O)NCCN(C)C)c2)cn2c(-c3ccc(S(C)(=O)=O)cc3)cnc12,inactive
4,CCN1CCN(c2nc(N)c([N+](=O)[O-])c(Nc3cccc(C)c3)n2)CC1,inactive
5,CN(C)CCNc1cc(-c2ccncc2)nc2ccccc12,inactive
6,COc1ccccc1Nc1nc(NCCCN(C)C)nc(N)c1[N+](=O)[O-],inactive
7,Cc1ccc(-c2nc(N3CCN(C)CC3)c3ccccc3n2)cc1,inactive
8,CCCN(CCC)CCCNC(=O)c1cc2c(=O)[nH]c3ccccc3c2s1,inactive
9,CN1CCN(c2nc(-c3cccs3)nc3ccccc23)CC1,inactive
10,C=CCc1ccccc1OCC(O)CN1CCN(CCN2C(=O)c3cccc4cccc(c34)C2=O)CC1 (centres undefined),inactive
11,CCOC(=O)c1cnc2c(ccc3ccccc32)c1NCCN(C)C,inactive
12,CC(CCCN1CCCC1)Nc1ccnc2cc(Cl)ccc12 (centres undefined),inactive
13,Cc1nc2ccccc2c2oc(C(=O)NCCCN3CCC(C)CC3)cc12,inactive
14,CCN(CC)CCn1c2ccc(F)cc2c2nc(C)sc21,inactive
15,CSc1nc(SCC(N)=O)c2c3c(sc2n1)CN(C)CC3,inactive
16,CC(C)CSc1ncc(-c2cccc(C(F)(F)F)c2)cn1,inactive
17,CN(C)CCOc1nc(-c2ccccc2)nc2c1oc1ccccc12,inactive
18,CCN1CCN(c2cc(C)c3cc(NC(=S)NCCN(C)C)ccc3n2)CC1,inactive
19,CCN1CCc2c(sc(NC(=O)c3ccc(S(=O)(=O)N4CCOCC4)cc3)c2C(=O)OC)C1,inactive
20,COC(=O)c1c(NC(=O)c2ccc([N+](=O)[O-])o2)sc2c1CCN(C(C)C)C2,inactive

row,SMILES,outcome
1,COc1cc2[nH]c3c(=O)n(CCN4CCCCC4)cnc3c2cc1OC,inactive
2,CCN1CCN(c2cc(C)c3cc(NC(=S)N4CCC5(CC4)OCCO5)ccc3n2)CC1,inactive
3,CC(C)OCC(O)CN1CCN(CCN2C(=O)c3cccc4cccc(c34)C2=O)CC1 (centres undefined),inactive
4,CCN1CCN(C(=S)Nc2ccc3nc(N4CCN(C)CC4)cc(C)c3c2)CC1,inactive
5,CN(C)c1cc(NC(=O)CNC(C)(C)C)c2ccccc2n1,inactive
6,CCN(CC)CCCNc1nc(-c2ccccc2)nc2ccccc12,inactive
7,COc1cccc(-c2nc(N3CCN(Cc4ccccc4)CC3)c3ccccc3n2)c1O,inactive
8,CC1CCN(CCCNC(=O)c2cc3c(=O)n(C)c4ccccc4c3n2C)CC1,inactive
9,COc1ccc(-c2nc(NCCCN(C)C)c3ccccc3n2)cc1,inactive
10,Cc1ccc2c(c1)c1nc3ccccc3nc1n2CCN1CCOCC1,inactive
11,CC(C)NC1CCC(Nc2ccnc3cc(Cl)ccc23)CC1 (centres undefined),inactive
12,CN(C)CCCNc1c2ccccc2nc2ccccc12,inactive
13,CCN1CCN(c2cc(C)c3cc(NC(=S)N4CCCCC4)ccc3n2)CC1,inactive
14,Cc1cccn2c(=O)c3cc(C(=O)NCCN4CCOCC4)c(=N)n(CCN4CCOCC4)c3nc12,inactive
15,Cc1ccc2nc(C)c3c(c2c1)N(c1ccc(F)cc1)CC3,inactive
16,CCOC(=O)c1c(NC(C)=O)sc2c(O)c(CN3CCN(CC)CC3)ccc12,inactive
17,O=C(NN1CCOCC1)c1cc(-c2ccc(Cl)c(Cl)c2)nc2ccccc12,inactive
18,CNC(C)C#Cc1ccc2oc3cccc(OC)c3c(=O)c2c1 (centres undefined),inactive
19,OC1CCCN(Cc2c3ccccc3cc3ccccc23)C1 (centres undefined),inactive
